Bioassay records from PubChem.
The list is not random: actives were taken first. Their share in the collection is about 2%.
S1P3 antagonist: S1P3 receptor antagonists, primary screen, cell-based. CHO S1P3 NFAT-BLA reporter, FRET fluorescence, antagonist mode. Sphingosine 1-phosphate receptor 3 (Homo sapiens), Q99500. inhibition, % at 4.98 µM. 0.27% of 170,000 active;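 active = inhibition above the plate cutoff, the mean inhibition of test wells on that plate plus 3 SD, cut at about 28% in these data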;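 note: cells challenged with S1P at its EC80 of 0.8 µM; blue over green emission ratio from cleaved BLA substrate after 4 h stimulation; 0% = S1P-stimulated wells and 100% = unstimulated DMSO-only wells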
Target sequence (Q99500 whole entry, looked up): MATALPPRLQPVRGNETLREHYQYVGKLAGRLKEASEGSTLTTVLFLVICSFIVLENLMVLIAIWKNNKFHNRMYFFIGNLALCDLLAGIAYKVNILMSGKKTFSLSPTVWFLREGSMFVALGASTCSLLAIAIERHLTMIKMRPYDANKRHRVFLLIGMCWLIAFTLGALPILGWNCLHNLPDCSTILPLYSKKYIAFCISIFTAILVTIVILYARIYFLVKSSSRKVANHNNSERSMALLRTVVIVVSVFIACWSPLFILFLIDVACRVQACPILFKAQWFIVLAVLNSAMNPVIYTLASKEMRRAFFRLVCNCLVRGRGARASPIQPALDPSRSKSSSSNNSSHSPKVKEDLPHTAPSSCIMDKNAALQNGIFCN
S1P4 agonist: S1P4 receptor agonists, primary screen, cell-based. Sphingosine 1-phosphate receptor 4 (Homo sapiens), O95977. S1P4-expressing cell line, agonist reporter assay. activation, % at 4.98 µM. 0.35% of 220,000 active; in the data active = activation above about 11%;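 note: 0% = DMSO vehicle and 100% = reference agonist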
S1P4 antagonist: S1P4 receptor antagonists, primary screen, cell-based. S1P4-expressing cells, antagonist mode, reporter read-out. inhibition, % at 4.98 µM. Sphingosine 1-phosphate receptor 4 (Homo sapiens), O95977. 0.26% of 220,000 active; in the data active = inhibition above about 29%;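 note: 0% = wells stimulated with agonist and 100% = vehicle wells without agonist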
EP2 modulator: EP2 receptor modulators, cAMP readout, primary screen, cell-based, HTRF cAMP, PGE2 stimulation; Prostaglandin E2 receptor EP2 subtype (Homo sapiens), P43116; EP2-expressing cells, cAMP HTRF FRET, PGE2 co-stimulation; induction, % at 25 µM; 0.83% of 260,000 active; AID 940, 2007;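 active = compounds whose cAMP rise, as percent of the full-agonist control response, exceeds 60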;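 note: rat C6 glioma line stably carrying human EP2 under a CMV promoter; the protocol text gives 20 µM as final concentration; 100% = response of wells given 1 µM PGE2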
PGE2 EP2 inh: human EP2 receptor antagonists, primary screen, TR-FRET cAMP, C6 glioma cells | C6 glioma cells expressing human EP2; cells stimulated with saturating PGE2 | inhibition, % at 25 µM | 0.52% of 260,000 active | AID 1422, 2008;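 active = percent inhibition above 40 after rounding to a whole number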;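 note: rat C6 glioma host cells with rolipram phosphodiesterase inhibitor present; the protocol text gives 20 µM as final concentration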
Starred values were filed as active, the others as inactive; / = no result given; + = active, no number.

SMILES	S1P3 antagonist	S1P4 agonist	S1P4 antagonist	EP2 modulator	PGE2 EP2 inh
Cn1ccnc1Sc1nc2ccccc2nc1NS(=O)(=O)c1ccccc1	1.3	-0.4	-8.5	50.0	51.6*
COc1cc(C=O)ccc1OCc1ccccc1Br	-1.2	1.8	-22.6	64.6*	5.4
COc1ccc2[nH]c3c(N4CCN(Cc5ccc6c(c5)OCO6)CC4)ncnc3c2c1	/	2.3	-1.3	-80.0	60.5*
COc1cccc2c(=S)c(CCC(C)=O)c(C)[nH]c12	-13.2	-0.5	3.1	63.1*	6.8
CCOC(=O)C1=C(C)Nc2nnnn2C1c1ccc(F)cc1 (centres undefined)	/	/	/	12.2	8.3
Cc1cccc(S(=O)(=O)N2CCC(CO)(Cc3ccccc3)CC2)c1	2.0	1.6	-7.3	-73.7	11.9
Cc1cc(C(=O)NCCCN(C)C)c2ccccc2n1	6.0	0.7	-10.0	2.6	5.3
C=CCNC(=O)[C@H]1C[C@@H](c2ccc(F)cc2)NS(=O)(=O)N1C	/	/	/	4.7	/
Cc1cc2c(cc3c(=O)n(CC(=O)NC4CCC4)nc(C)n32)s1	/	/	/	-14.1	/
CC(C)C1Cc2c(C#N)c(N)sc(=S)c2CO1 (centres undefined)	/	-1.4	-9.3	-23.3	58.9*
NC(N)=N/N=C/c1ccc(OCc2ccccc2Cl)cc1	/	-1.0	-6.3	33.1	95.6*
CCN(CC)c1ccc2c(c1)oc(=O)c1cc3ccccc3nc12	/	/	/	-14.2	12.6
Cn1cc(C(=O)CCl)c2ccccc21	-2.3	1.0	0.8	-17.1	11.2
CC(C)[C@@H](Cn1nnc2ccccc21)NC(=O)C1CCN(C(=O)c2cccs2)CC1	/	/	/	29.5	3.2
C=CCSC1=N/C(=C\c2sccc2C)C(=O)S1	/	0.6	2.8	63.8*	5.2
CCN1CCN(c2ncnc3c2cnn3-c2ccc(Cl)cc2)CC1	-19.8	/	/	2.8	9.2
O=C1C=CC(=O)N1c1cccc(-c2ccccc2)c1	-20.0	-0.7	17.4	-61.2	113.7*
C=CCSC1=N/C(=C\c2ccc3c(c2)OCO3)C(=O)S1	6.0	1.4	-20.1	6.0	11.0
COc1ccc(C(C)(C)C)cc1NC(=O)Nc1ccc2c(c1)OCO2	59.4*	-2.2	0.6	-4.5	/
CC1(C)O[C@H]2[C@@H](O1)[C@@H](On1nnc3ccc(Cl)cc31)O[C@@H]2[C@@H]1COC(C)(C)O1	/	/	/	26.0	52.0*
O=C(c1cccs1)c1no[n+]([O-])c1C(=O)c1cccs1	-46.0	0.4	3.8	-17.2	129.6*
O=C(CSc1nnc2c(n1)[nH]c1ccccc12)Nc1ccccc1Cl	/	/	/	-16.9	18.1
COc1ccc(CN(C(=O)c2ccco2)c2ccc(C)c(C)c2)cc1	2.2	8.9	-21.7	64.8*	7.0
CC1CCN(C(=O)COc2ccc(S(=O)(=O)NC(C)C)cc2)CC1	/	/	/	-25.5	7.3
O=C(CCN1CCCCC1)N1CCc2c([nH]c3ccccc23)[C@H]1c1cccnc1	/	/	/	4.6	43.3*
SMILES	S1P3 antagonist	S1P4 agonist	S1P4 antagonist	EP2 modulator	PGE2 EP2 inh
COCCN1Cc2cc3cc(C)ccc3nc2OC(C)C1=O (centres undefined)	/	/	/	0.2	/
Cc1cc(-c2[nH]nc3c2C(c2ccc(C(F)(F)F)cc2)C(C#N)=C(N)O3)c(C)s1 (centres undefined)	/	/	/	60.8*	11.8
O=C(CO/N=C/c1ccccc1OC(F)F)NC1CCCCC1	1.2	0.2	-26.2	-32.1	1.2
CCN1/C(=C/C(C)=C/c2sc3ccccc3[n+]2CC)Sc2ccccc21	12.8	0.5	-4.9	-255.4	+
Cc1cc(C)n(C(=O)CCCCCCCCC(=O)n2nc(C)cc2C)n1	/	-0.2	-11.1	60.8*	0.8
COC(=O)c1c(CN2CCN(C)CC2)n(C)c2cc(Br)c(OC)cc12	/	/	/	-45.1	7.3
Cc1nn(C)cc1C(=O)Nc1cc(Oc2ccc(Cl)cc2)cc([N+](=O)[O-])c1	/	0.4	-27.1	-2.3	4.8
NCOC(=O)Cc1ccc(Br)cc1	/	/	/	10.4	54.5*
CN1CCN(C2=C(Cl)C(=O)N(C3CCCCC3)C2=O)CC1	-82.8	0.5	-0.5	24.9	5.4
COc1ccc(OC)c(C(=O)CSc2nc(C(C)(C)C)nc3ccccc23)c1	/	/	/	58.1	6.4
CSc1ccccc1NC(=O)C1CC(c2ccccc2O)=NO1 (centres undefined)	82.2*	-2.4	-3.8	-2.9	9.3
Cc1cc(=Nc2ccc3c(c2)c(N)cc(C)[n+]3C)nc(N)n1C	/	/	/	20.2	42.4*
